16 molecules from PubChem BioAssay (NCATS) can be followed below.

Molecules are shown by their SMILES. Several values for one entry are separate records, joined by “and”; a condition that tells them apart may be missing. Equal values may be shown once. Results filed as inconclusive are left out. Values without a mark were called inactive. Activity calls are given as the source filed them. The call rests on the fitted dose curve; in most records, active means well fitted curve in the direction sought with a large enough effect; inconclusive means small, poorly fitted or top-dose-only effect, or another doubt; inactive means no such curve, though single readings can be large; an effect the other way counts as inactive or inconclusive.

For assay [1], the target named is Cellular tumor antigen p53 (Homo sapiens) (UniProt P04637). As to the kind of experiment: Primary qHTS for small molecule compounds that upregulate eGFP-tagged delta133p53alpha (in N-terminal) cells. (AID 2060322). Further: nearly all actives have a fitted effect of over 75% in size.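 On activation: series mostly up to about 56 µM; 0% = DMSO vehicle and 100% = reference activator.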 Conditions: NCI-H358 eGFP-delta133p53alpha fluorescence, 24 h; activation: stronger effect = higher value. Summed up: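 NCI-H358 cells pre-induced 24 h with 10 ng/ml doxycycline to express N-terminal eGFP-delta133p53alpha, then dosed 24 h at 37C without doxycycline; fixed, Hoechst-stained, GFP intensity by laser scanning cytometry, normalized to DMSO (0%) and 57.5 uM 5-azacytidine (100%).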
Chain of Cellular tumor antigen p53 (Homo sapiens) (P04637 whole entry, looked up): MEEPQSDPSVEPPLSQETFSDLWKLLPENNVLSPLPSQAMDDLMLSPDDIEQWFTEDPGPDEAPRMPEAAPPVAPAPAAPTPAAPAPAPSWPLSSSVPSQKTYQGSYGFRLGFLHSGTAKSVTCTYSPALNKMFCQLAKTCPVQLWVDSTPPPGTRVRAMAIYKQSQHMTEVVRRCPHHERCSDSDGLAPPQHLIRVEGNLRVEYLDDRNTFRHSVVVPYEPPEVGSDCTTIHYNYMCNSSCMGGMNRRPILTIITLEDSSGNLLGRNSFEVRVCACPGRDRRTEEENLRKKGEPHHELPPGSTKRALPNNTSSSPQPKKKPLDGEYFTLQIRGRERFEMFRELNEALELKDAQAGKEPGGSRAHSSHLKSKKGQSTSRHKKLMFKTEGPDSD

A short description of assay [2]: BET inhibitor-based combinations targeting novel dependencies in MECOM-rearranged (r) AML: SET-2 cell line (AID 2202231). Further: nearly all actives have a fitted effect of over 35% in size.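 On viability: plate controls were DMSO treated cells for no effect and wells without cells for full effect.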 The conditions noted are these: SET-2 AML cells viability, CellTiter-Glo luminescence, 48 h; viability: stronger effect = lower value, concentration not given here. Summed up:
(§1)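 Readout: CellTiter-Glo luminescence. Exposure: 48 h, 11 concentrations, 500 cells/well. Metric: AUC and within-line Z-AUC after DMSO/empty-well normalization.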

Assay [3] is described as follows: BET inhibitor-based combinations targeting novel dependencies in MECOM-rearranged (r) AML: OCI-AML3 cell line (AID 2202232). Further: nearly all actives have a fitted effect of over 35% in size.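 On viability (% of control): series mostly up to about 46 µM; plate controls were DMSO vehicle wells for no effect and wells without cells for full effect.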 Conditions: Potency: OCI-AML3 viability. Summed up: as §1
A short description of assay [4]: BET inhibitor-based combinations targeting novel dependencies in MECOM-rearranged (r) AML: MV-4-11 cell line (AID 2202233). Further: nearly all actives have a fitted effect of over 45% in size.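 On viability, % of control: plate controls were DMSO for no effect and blank wells for full effect.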 The procedure, abridged:
(§2)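 Seeding density was 500 cells/well, and drug exposure lasted 48 hr under standard culture conditions. Read-out used CellTiter-Glo reagent with a 15 min room-temperature incubation before luminescence measurement; AUC and Z-AUC summarize the normalized responses.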

The nature of assay [5]: BET inhibitor-based combinations targeting novel dependencies in MECOM-rearranged (r) AML: HNT-34 cell line (AID 2202234). Further: nearly all actives have a fitted effect of over 35% in size.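 On viability (% of control): plate controls were vehicle wells for no effect and cell-free wells for full effect.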 Summed up:
as §2

The nature of assay [6]: BET inhibitor-based combinations targeting novel dependencies in MECOM-rearranged (r) AML: UCSD-AML1 cell line (AID 2202235). Further: nearly all actives have a fitted effect of over 40% in size.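 On viability (% of control): series mostly up to about 46 µM; plate controls were DMSO vehicle wells for no effect and blank wells for full effect.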 Summed up: as §2
Assay [7] can be described thus: BET inhibitor-based combinations targeting novel dependencies in MECOM-rearranged (r) AML: AML-191 cell line (AID 2202236; further: nearly all actives have a fitted effect of over 35% in size;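 on viability (% of control): plate controls were vehicle wells for no effect and wells without cells for full effect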). The procedure, abridged:
as §1

A short description of assay [8]: BET inhibitor-based combinations targeting novel dependencies in MECOM-rearranged (r) AML: AML-194 cell line (AID 2202237; further: nearly all actives have a fitted effect of over 40% in size;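 on viability (% of control): plate controls were vehicle wells for no effect and wells without cells for full effect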). Summed up: as §1
Potency means the concentration at half of the fitted maximal effect.

In the case of `Cc1ccc(C(=O)Nc2ccc(CN3CCN(C)CC3)c(C(F)(F)F)c2)cc1C#Cc1cnc2cccnn12`, the Potency in assay [1] is 7.69 µM (active) and 10.7 µM (active); in assay [2], 7420 nM (active); in assay [3] it was 1860 nM (active); in assay [4], 26.3 nM (active); in assay [5], 8.3 nM (active); in assay [6], 2630 nM (active). Moreover, the Potency is 934 nM (active) in assay [7] and 1480 nM (active) in assay [8].

With `O=C(O)CSCC(=O)NC1CCSC1=O` (stereo not drawn), the activation in assay [1] is -13.1% and -8.37%. For the same molecule, the viability in assay [2] was 95.2%. In addition, the Potency result in assay [3], in assay [4], in assay [5], in assay [6], in assay [7] and in assay [8] was “inactive” each time.

With `NC(=O)C1CCCc2c1[nH]c1ccc(Cl)cc21` (stereo not drawn), in assay [1], the activation was 10.6%. Also, in assay [2], the viability was 104%. Further, the Potency result in assay [3], in assay [4], in assay [5], in assay [6], in assay [7] and in assay [8] was “inactive” each time.

Turning to `O=C(NCCO[N+](=O)[O-])c1cccnc1`, the activation in assay [1] was -0.853% and 0.837%. The viability in assay [2] was 114%. Besides, the Potency entry in assay [3], in assay [5], in assay [6], in assay [7] and in assay [8] was “inactive” each time. The Potency in assay [4] was 4680 nM (active).

Take `N#Cc1ccnc(Nc2cc(C3CCN(C4COC4)CC3)cc(N3CCC(F)(F)C3)n2)c1`: the Potency in assay [1] was 27.2 µM (active); in assay [2] it was 3720 nM (active); in assay [3], 8330 nM (active); in assay [4] it was 235 nM (active); in assay [5] it was 833 nM (active); in assay [6] it was 2950 nM (active). For the same molecule, the values for the Potency in assay [7] and in assay [8] were 2950 nM (active) and 4170 nM (active), respectively.

Regarding `CN1CC[C@@H](c2c(O)cc(O)c3c(=O)cc(-c4ccccc4Cl)oc23)[C@@H](O)C1`, the Potency is 0.217 µM (active) in assay [1]; 525 nM (active) in assay [2]; 263 nM (active) in assay [3]; 468 nM (active) in assay [4]; 468 nM (active) in assay [5]; 417 nM (active) in assay [6]. Also, the Potency was 372 nM (active) in assay [7] and 417 nM (active) in assay [8].

Take `CC(C)(CO)[C@@H](O)C(=O)NCCC(=O)O`: the activation in assay [1] is -14.4%. Further, in assay [2], the viability was 117%. The Potency result in assay [3], in assay [4], in assay [5], in assay [6], in assay [7] and in assay [8] was “inactive” in each case.

As to `CCCCCN=C(N)N/N=C/c1c[nH]c2ccc(OC)cc12`, the activation in assay [1] is 9.6%. Moreover, the Potency in assay [2] is 23500 nM (active); in assay [3] it was 8330 nM (active); in assay [4] it was 8330 nM (active); in assay [5], 9340 nM (active); in assay [6], 16600 nM (active); in assay [7] it was 18600 nM (active). Besides, the Potency in assay [8] was 20900 nM (active).

Take `N=c1ccn2c(n1)O[C@H]1[C@@H](O)[C@@H](CO)O[C@H]12`: the activation in assay [1] is 18.1%. The Potency was 1050 nM (active) in assay [2]; 5250 nM (active) in assay [3]; 1320 nM (active) in assay [4]; 235 nM (active) in assay [5]; 83.3 nM (active) in assay [6]; 235 nM (active) in assay [7]. Moreover, the Potency in assay [8] was 118 nM (active).

`Nc1ccn(C[C@@H](CO)OCP(=O)(O)O)c(=O)n1`: the activation in assay [1] is -2.13%. Besides, the viability in assay [2] is 113%. In addition, the viability (% of control) in assay [3] was 113% [at 8.46 µM]; in assay [5] it was 82.3% [at 8.46 µM]; in assay [6], 104% [at 8.46 µM]; in assay [7] it was 91.5% [at 8.46 µM]; in assay [8], 105% [at 8.46 µM]. Besides, the viability, % of control in assay [4] is 126% [at 8.46 µM].

Take `C=C(C)[C@@H]1CC[C@]2(C)CC[C@]3(C)[C@H](CC[C@@H]4[C@@]5(C)CC[C@H](O)C(C)(C)[C@H]5CC[C@]43C)[C@@H]12`: the activation in assay [1] was -1.45%. Also, the viability in assay [2] was 117%. For the same molecule, the Potency entry in assay [3], in assay [4], in assay [5], in assay [6], in assay [7] and in assay [8] was “inactive” in each case.

`Nc1nc(-c2nn(Cc3ccccc3F)c3ncccc23)nc(N)c1N1CCOCC1`: the activation in assay [1] was 6.49%. In addition, the viability in assay [2] is 123%. In assay [3], the Potency is 1.8 nM (active). In addition, the Potency entry in assay [4], in assay [5], in assay [6], in assay [7] and in assay [8] was “inactive” throughout.

Take `CN1CC(=O)NC1=NC(=O)Nc1cccc(Cl)c1`: in assay [1], the activation was -20.6%. The viability in assay [2] is 111%. Moreover, the Potency result in assay [3], in assay [4], in assay [5], in assay [6], in assay [7] and in assay [8] was “inactive” each time.

For the molecule `CO[C@@H]1[C@@H](OC(N)=O)[C@@H](O)[C@H](Oc2ccc3c(O)c(NC(=O)c4ccc(O)c(CC=C(C)C)c4)c(=O)oc3c2C)OC1(C)C`, the activation in assay [1] is -10.7% and -17.4%. The viability in assay [2] was 122%. The Potency entry in assay [3], in assay [4], in assay [5], in assay [6], in assay [7] and in assay [8] was “inactive” in each case.

Take `C[C@H]1COc2c(N3CCN(C)CC3)c(F)cc3c(=O)c(C(=O)O)cn1c23`: the activation in assay [1] is -12.8%. For the same molecule, in assay [2], the viability is 108%. Moreover, the Potency result in assay [3], in assay [4], in assay [5], in assay [6], in assay [7] and in assay [8] was “inactive” throughout.

In the case of `CC(C)C[C@H](NC(=O)CNC(=O)c1cc(Cl)ccc1Cl)B(O)O`, the Potency in assay [1] is 17.2 µM (active); in assay [2], 105 nM (active); in assay [3], 118 nM (active); in assay [4] it was 148 nM (active); in assay [5] it was 132 nM (active); in assay [6], 166 nM (active). Moreover, the values for the Potency in assay [7] and in assay [8] were 166 nM (active) and 332 nM (active), respectively.
